From PubChem BioAssay AID1159580 (chemical genetic matrix, 2015)
The whole screen tested about 5,500 compounds, of which about 2,000 (36%) were called active. Not shown: some 18% with an inconclusive outcome. Rule as the data show it: active = normalized growth mostly below about 0.91 (no sharp cut-off); inconclusive = no clear call, values can overlap the other calls; inactive = mostly above about 0.92. Some of the results follow.

Assay: chemical genetic growth profiling, strain panel (AID 1159580);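 also: tested at 20 µM; growth read once vehicle control cultures reached saturation at 30 °C; 1 = growth at the plate median or of vehicle wells; lower values mean less growth of the strain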
Settings: S. cerevisiae deletion strains, growth OD

Measured: normalized growth

COc1cccc2c1CCC1CC(=O)CCC21C (stereo unspecified)
inactive: locus YAL021C, strain ccr4, hits give low values 0.99 | locus YAL026C, strain drs2, hits give low values 0.994 | locus YAL030W, strain snc1, hits give low values 0.991 | locus YBL061C, strain skt5, hits give low values 1 | locus YBR009C, strain hhf1, hits give low values 0.996 | locus YBR021W, strain FUR4, hits give low values 0.92 | locus YBR023C, strain chs3, hits give low values 0.993 | locus YBR171W, strain sec66, hits give low values 0.985 | locus YBR229C, strain ROT2, hits give low values 0.992 | locus YBR231C, strain swc5, hits give low values 0.996 | locus YBR279W, strain paf1, hits give low values 0.988 | locus YCL011C, strain gbp2, hits give low values 1 | locus YCL016C, strain dcc1, hits give low values 0.995 | locus YCL029C, strain bik1, hits give low values 0.955 | locus YCL061C, strain MRC1, hits give low values 0.996 | locus YCL069W, strain vba3, hits give low values 0.994 | locus YCR088W, strain abp1, hits give low values 0.993 | locus YDL005C, strain med2, hits give low values 1 | locus YDL035C, strain GPR1, hits give low values 0.982 | locus YDL040C, strain nat1, hits give low values 0.992 | locus YDL074C, strain BRE1, hits give low values 0.931 | locus YDL101C, strain DUN1, hits give low values 0.986 | locus YDL134C, strain PPH21, hits give low values 0.956 | locus YDL185W, strain tfp1, hits give low values 0.953 | locus YDL192W, strain arf1, hits give low values 0.936 | locus YDR001C, strain nth1, hits give low values 0.984 | locus YDR069C, strain doa4, hits give low values 1.01 | locus YDR101C, strain arx1, hits give low values 0.983 | locus YDR137W, strain rgp1, hits give low values 0.998 | locus YDR159W, strain sac3, hits give low values 1.02 | locus YDR162C, strain NBP2, hits give low values 0.919 | locus YDR195W, strain ref2 1.07 | locus YDR297W, strain sur2, hits give low values 1 | locus YDR318W, strain mcm21, hits give low values 0.937 | locus YDR334W, strain swr1, hits give low values 1 | locus YDR335W, strain msn5, hits give low values 1 | locus YDR388W, hits give low values 0.948 | locus YDR392W, strain spt3, hits give low values 0.873 | locus YEL003W, strain gim4, hits give low values 0.981 | locus YEL037C, strain rad23, hits give low values 0.992 | locus YEL061C, strain CIN8 (second series), hits give low values 0.995 | locus YEL061C, strain CIN8, hits give low values 0.987 | locus YER015W, strain faa2, hits give low values 1 | locus YER016W, strain bim1, hits give low values 0.994 | locus YER110C, hits give low values 0.934 | locus YER111C, strain swi4, hits give low values 0.994 | locus YER155C, strain BEM2 (second series), hits give low values 0.944 | locus YER155C, strain BEM2, hits give low values 0.982 | locus YER167W, strain BCK2, hits give low values 0.993 | locus YFR010W, strain ubp6, hits give low values 1 | locus YGL078C, strain dbp3, hits give low values 0.983 | locus YGL167C, strain pmr1, hits give low values 1 | locus YGL173C, strain kem1, hits give low values 0.987 | locus YGL227W, strain vid30, hits give low values 0.998 | locus YGL240W, strain doc1, hits give low values 0.982 | locus YGL248W, strain PDE1, hits give low values 0.975 | locus YGL253W, strain hxk2, hits give low values 1 | locus YGR229C, strain SMI1, hits give low values 0.991 | locus YGR252W, strain gcn5, hits give low values 0.777 | locus YHR013C, strain ard1, hits give low values 0.976 | locus YHR027C, strain rpn1, hits give low values 1.02 | locus YHR030C, strain SLT2, hits give low values 0.991 | locus YHR079C, strain IRE1 (second series), hits give low values 0.955 | locus YHR094C, strain hxt1, hits give low values 0.948 | locus YHR129C, strain ARP1, hits give low values 0.977 | locus YHR142W, strain chs7, hits give low values 0.981 | locus YHR200W, strain rpn10, hits give low values 0.941 | locus YIL066C, strain RNR3, hits give low values 0.968 | locus YIL073C, strain SPO22, hits give low values 0.887 | locus YIL125W, strain kgd1, hits give low values 0.977 | locus YIR030C, strain dcg1, hits give low values 0.962 | locus YJL092W, strain hpr5, hits give low values 0.994 | locus YJL095W, strain BCK1 (second series), hits give low values 0.99 | locus YJL095W, strain BCK1, hits give low values 0.91 | locus YJL115W, strain asf1, hits give low values 1 | locus YJL129C, strain trk1, hits give low values 0.939 | locus YJL134W, strain LCB3, hits give low values 0.981 | locus YJL154C, strain vps35, hits give low values 0.995 | locus YJL164C, strain tpk1, hits give low values 0.989 | locus YJL166W, strain qcr8, hits give low values 0.991 | locus YJL168C, strain set2, hits give low values 0.963 | locus YJL187C, strain SWE1 (second series), hits give low values 0.963 | locus YJL187C, strain SWE1, hits give low values 1.01 | locus YKL009W, strain mrt4, hits give low values 0.97 | locus YKL068W, hits give low values 0.969 | locus YKL085W, strain MDH1 (second series), hits give low values 0.966 | locus YKL085W, strain MDH1, hits give low values 0.966 | locus YKL160W, strain elf1, hits give low values 0.98 | locus YKL190W, strain CNB1, hits give low values 0.993 | locus YKR001C, strain vps1, hits give low values 0.914 | locus YKR026C, strain gcn3, hits give low values 0.992 | locus YKR091W, strain srl3, hits give low values 0.988 | locus YLL001W, strain dnm1, hits give low values 0.994 | locus YLL026W, hits give low values 0.999 | locus YLL041C, strain sdh2, hits give low values 0.99 | locus YLR027C, strain aat2, hits give low values 0.985 | locus YLR039C, strain RIC1, hits give low values 0.974 | locus YLR058C, strain SHM2, hits give low values 0.982 | locus YLR102C, strain apc9, hits give low values 0.961 | locus YLR221C, strain rsa3, hits give low values 1.01 | locus YLR258W, strain gsy2, hits give low values 0.983 | locus YLR262C, strain YPT6 (second series), hits give low values 1 | locus YLR268W, strain sec22, hits give low values 0.963 | locus YLR320W, strain mms22, hits give low values 0.977 | locus YLR330W, strain CHS5, hits give low values 0.98 | locus YLR342W, strain FKS1, hits give low values 0.994 | locus YLR357W, strain rsc2, hits give low values 1.01 | locus YLR370C, strain arc18, hits give low values 0.987 | locus YLR371W, strain rom2, hits give low values 0.965 | locus YLR384C, strain iki3, hits give low values 0.999 | locus YML016C, strain PPZ1, hits give low values 0.978 | locus YML032C, strain rad52, hits give low values 0.946 | locus YML120C, strain ndi1, hits give low values 0.987 | locus YML124C, strain tub3, hits give low values 0.969 | locus YMR058W, strain fet3, hits give low values 0.995 | locus YMR078C, strain ctf18, hits give low values 0.95 | locus YMR125W, strain sto1, hits give low values 0.995 | locus YMR129W, hits give low values 0.991 | locus YMR205C, strain PFK2, hits give low values 0.982 | locus YMR223W, strain ubp8, hits give low values 0.947 | locus YMR231W, strain pep5, hits give low values 0.99 | locus YMR263W, strain SAP30, hits give low values 0.965 | locus YMR307W, strain GAS1, hits give low values 0.849 | locus YNL067W, strain RPL9B, hits give low values 0.968 | locus YNL071W, strain lat1, hits give low values 0.985 | locus YNL209W, strain ssb2, hits give low values 0.992 | locus YNL233W, strain BNI4, hits give low values 0.937 | locus YNL248C, strain rpa49, hits give low values 0.998 | locus YNL250W, strain rad50, hits give low values 0.952 | locus YNL271C, strain bni1, hits give low values 0.962 | locus YNL298W, strain CLA4, hits give low values 0.959 | locus YNL307C, strain MCK1, hits give low values 0.917 | locus YNL322C, strain KRE1 (second series), hits give low values 0.996 | locus YNL322C, strain KRE1, hits give low values 0.982 | locus YNR049C, strain mso1, hits give low values 1.01 | locus YNR052C, strain pop2, hits give low values 0.969 | locus YOL006C, strain TOP1, hits give low values 0.788 | locus YOL012C, strain htz1 0.835 | locus YOL147C, strain pex11, hits give low values 0.949 | locus YOR001W, strain rrp6, hits give low values 1.01 | locus YOR061W, strain CKA2, hits give low values 0.991 | locus YOR069W, strain VPS5, hits give low values 0.977 | locus YOR070C, strain gyp1, hits give low values 0.985 | locus YOR080W, strain dia2, hits give low values 1.01 | locus YOR083W, strain WHI5, hits give low values 0.987 | locus YOR106W, strain vam3, hits give low values 1 | locus YOR136W, strain idh2, hits give low values 0.966 | locus YOR144C, strain elg1, hits give low values 0.958 | locus YOR265W, strain rbl2, hits give low values 1.01 | locus YOR270C, strain vph1, hits give low values 0.907 | locus YOR290C, strain snf2, hits give low values 0.985 | locus YOR316C, strain cot1, hits give low values 0.947 | locus YPL051W, strain arl3, hits give low values 0.981 | locus YPL078C, strain atp4, hits give low values 0.979 | locus YPL106C, strain sse1, hits give low values 1 | locus YPL240C, strain hsp82, hits give low values 0.993 | locus YPR119W, strain clb2, hits give low values 0.958 | locus YPR141C, strain kar3, hits give low values 0.965 | locus YPR167C, strain met16, hits give low values 0.952 | strain wtn01, hits give low values 0.936
active: locus YDR502C, strain sam2, hits give low values 0.912 | locus YGL086W, strain mad1, hits give low values 0.922 | locus YGR135W, strain pre9, hits give low values 0.886 | locus YLR418C, strain cdc73, hits give low values 0.812 | locus YOR184W, strain ser1, hits give low values 0.848 | locus YPR163C, strain tif3, hits give low values 0.902
